According to PubChem BioAssay (NCATS):
Results filed as inconclusive are left out. Values without a mark were called inactive. Activity calls are given as the source filed them. The call rests on the fitted dose curve; in most records, active means well fitted cell-killing curve with a large enough effect; inconclusive means small, poorly fitted or top-dose-only effect, or effect the other way; inactive means no such curve, though single readings can be large or run the other way.

Test: Quantitative High-Throughput drug screen in 47 multiple myeloma cell lines against the NCATS MIPE library collection: KMS21BM_JCRB cell viability assay (AID 1918974)
Conditions: ATP luminescence, 48 h; viability: at 45.8 µM unless noted
From the text: PI: Beverly A. Mock Ph.D.
Laboratory of Cancer Biology and Genetics,
Center for Cancer Research, National Cancer Institute,
National Institute of Health, Bethesda, Maryland
Drug resistance and disease progression are common in multiple myeloma (MM) patients, underscoring the need for new therapeutic combinations. […] We hypothesized that effective combinations would reduce MYC expression and enhance p16 activity. […] These preclinical data identify potentially useful drug combinations for evaluation in drug-resistant MM and reveal potential mechanisms of combined drug sensitivity.
Described herein is the primary MIPE qHTS used to cherrypick compounds. Validated compounds were then further tested for potential synergistic activiy.
[1] Peat TJ, Gaikwad SM, Dubois W, Gyabaah-Kessie N, Zhang S, Gorjifard S, Phyo Z, Andres M, Hughitt VK, Simpson RM, Miller MA, Girvin AT, Taylor A, Williams D, D'Antonio N, Zhang Y, Rajagopalan A, Flietner E, Wilson K, Zhang X, Shinn P, Klumpp-Thomas C, McKnight C, Itkin Z, Chen L, Kazandijian D, Zhang J, Michalowski AM, Simmons JK, Keats J, Thomas CJ, Mock BA. Drug combinations identified by high-throughput screening promote cell cycle transition and upregulate Smad pathways in myeloma. Cancer Lett. 2023 Aug 1;568:216284. doi: 10.1016/j.canlet.2023.216284. Epub 2023 Jun 24. PMID: 37356470; PMCID: PMC10408729.
SEQUENCE No. (e.g., 1, 2, 3, etc.); […] (e.g., Cells, Incubation, Reagent, etc.); VALUE and DESCRIPTION.
1; Cells; 5 uL; white, solid bottom 1536-well Greiner assay plate.
2; Compounds; 23 nL; Kalypsis pin tool (Wako USA) equipped with a 1536-well pin head to transfer to the assay plates.
3; Incubation; 48 hours; 37C incubation.
4; Reagent;5uL; CellTiter Glo (Promega).
5; Detector; 425V; Luminescence; Viewlux PerkinElmer.
NOTES (numbers refer to Sequence numbers above)
1. The cell-based screening methods employed in this study were like those previously published. Briefly, the corresponding myeloma cell lines were screened in 1,536-well plates with 500 cells, 5-uL per well for inhibition of cell viability (assessed by measuring ATP levels with CellTiterGlo).
2. NCATS MIPE 4.0 library of approved and investigational drugs were added using the Kalypsis pin tool. Wells treated with DMSO only for 100% viability and media only wells for 0% viability were used as controls.
3. The assay plates were covered and incubated for 48 hours in a 37C, 5% CO2 incubator with controlled humidity.
4. After 48 hours, CellTilter-GloTM luminescent substrate mix (Promega) reagent was added to the assay plate and plates we incubated for 5 min at room temperature.
5. Signal was measured as median relative luminescence units on a ViewLux (PerkinElmer) multiplate reader.
[1] Heske CM, Davis MI, Baumgart JT, Wilson K, Gormally MV, Chen L, Zhang X, Ceribelli M, Duveau DY, Guha R, Ferrer M, Arnaldez FI, Ji J, Tran HL, Zhang Y, Mendoza A, Helman LJ, Thomas CJ. Matrix Screen Identifies Synergistic Combination of PARP Inhibitors and Nicotinamide Phosphoribosyltransferase (NAMPT) Inhibitors in Ewing Sarcoma. Clin Cancer Res. 2017 Dec 1;23(23):7301-7311. doi: 10.1158/1078-0432.CCR-17-1121. Epub 2017 Sep 12. PMID: 28899971; PMCID: PMC6636827.
Potency means the concentration at half of the fitted maximal effect.

Compound	Potency	viability
OCCN1CCN(CCCN2c3ccccc3Sc3ccc(C(F)(F)F)cc32)CC1	14.8 µM (active)	
O=C(c1ccc(OCCN2CCCCC2)cc1)c1c(-c2ccc(O)cc2)sc2cc(O)ccc12	13.2 µM (active)	
CNCCCC12CCC(c3ccccc31)c1ccccc12	11.8 µM (active)	
Cc1ccc(C(=O)Nc2ccc(S(=O)(=O)O)c3cc(S(=O)(=O)O)cc(S(=O)(=O)O)c23)cc1NC(=O)c1cccc(NC(=O)Nc2cccc(C(=O)Nc3cc(C(=O)Nc4ccc(S(=O)(=O)O)c5cc(S(=O)(=O)O)cc(S(=O)(=O)O)c45)ccc3C)c2)c1		201%
Cn1cnc2c1c(=O)[nH]c(=O)n2C	9.35 µM (active)	
CS(=O)(=O)CCNCc1ccc(-c2ccc3ncnc(Nc4ccc(OCc5cccc(F)c5)c(Cl)c4)c3c2)o1	11.8 µM (active)	
O=C1c2c(O)ccc(O)c2C(=O)c2c(NCCNCCO)ccc(NCCNCCO)c21	1.48 µM (active)	
CC1COc2c(N3CCN(C)CC3)c(F)cc3c(=O)c(C(=O)O)cn1c23 (stereo unspecified)	5.26 µM (active)	
COc1cc2c(c(OC)c1OC)-c1ccc(OC)c(=O)cc1[C@@H](NC(C)=O)CC2		24.1%
CC1(C)O[C@H]2CC(=O)OC[C@]23[C@H]2CC[C@@]4(C)[C@H](c5ccoc5)OC(=O)[C@H]5O[C@]54[C@]2(C)C(=O)C[C@@H]13		166%
C[C@](N)(Cc1ccc(O)c(O)c1)C(=O)O	20.9 µM (active)	
CC(C)NCC(O)c1ccc(O)c(O)c1 (stereo unspecified)	0.372 µM (active)	
CN1CCC(=C2c3ccccc3CC(=O)c3sccc32)CC1		126%
Cc1cn([C@H]2C=C[C@@H](CO)O2)c(=O)[nH]c1=O		91.7% [at 92.2 µM] (active)
O=C(Nc1ccc([N+](=O)[O-])cc1Cl)c1cc(Cl)ccc1O	1.05 µM (active)	
CN1CCN(CCCN2c3ccccc3Sc3ccc(Cl)cc32)CC1	6.62 µM (active)	
